Key:
Test in all cases: DAPPL (digital affinity profiling via proximity ligation, sequencing); 10 mM Tris-HCl pH 7.5, 50 mM NaCl, 1 mM DTT, 4% glycerol, room temperature, 30 min; GST-TFs on glutathione beads, 16-mer random dsDNA library, 0.1% formaldehyde crosslink after washing; high values mean tight binding
FLI1 = molecular target: T1, FLI1 (Homo sapiens, UniProt Q01543 1-452); settings: protein: recombinant; tags: N-terminal GST; dsDNA, one strand shown
T1 sequence: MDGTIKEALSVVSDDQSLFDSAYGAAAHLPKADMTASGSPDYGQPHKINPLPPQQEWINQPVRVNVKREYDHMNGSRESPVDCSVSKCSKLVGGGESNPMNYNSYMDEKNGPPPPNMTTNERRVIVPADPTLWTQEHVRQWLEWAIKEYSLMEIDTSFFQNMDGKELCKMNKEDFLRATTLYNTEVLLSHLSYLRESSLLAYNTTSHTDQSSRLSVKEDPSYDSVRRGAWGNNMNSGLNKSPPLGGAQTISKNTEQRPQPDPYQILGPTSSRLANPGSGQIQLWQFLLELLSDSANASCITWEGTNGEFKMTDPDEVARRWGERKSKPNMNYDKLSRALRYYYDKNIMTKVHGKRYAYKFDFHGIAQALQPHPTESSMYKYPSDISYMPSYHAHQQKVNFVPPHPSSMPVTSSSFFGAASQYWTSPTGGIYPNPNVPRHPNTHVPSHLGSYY
Procedure, shortened: (§1)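 A tag-only sample was pooled with DNA-barcoded human transcription factors that had been expressed in yeast as GST fusions and captured on glutathione beads. The pools were incubated for 30 min at room temperature with 200 nmole of a random double-stranded 16-mer DNA library in Tris/NaCl/DTT/glycerol buffer, then washed, crosslinked with 0.1% formaldehyde, proximity-ligated (BsaI/T4 ligase, 1 h, 37 °C), PCR-amplified and sequenced on an Illumina NextSeq500. Binding signal is each hexamer's read frequency for a factor divided by its frequency for the tag-only sample.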

ELK1 = molecular target: T2, ELK1 (Homo sapiens, UniProt P19419 1-428); settings: protein: recombinant; tags: N-terminal GST; dsDNA, one strand shown
T2 sequence: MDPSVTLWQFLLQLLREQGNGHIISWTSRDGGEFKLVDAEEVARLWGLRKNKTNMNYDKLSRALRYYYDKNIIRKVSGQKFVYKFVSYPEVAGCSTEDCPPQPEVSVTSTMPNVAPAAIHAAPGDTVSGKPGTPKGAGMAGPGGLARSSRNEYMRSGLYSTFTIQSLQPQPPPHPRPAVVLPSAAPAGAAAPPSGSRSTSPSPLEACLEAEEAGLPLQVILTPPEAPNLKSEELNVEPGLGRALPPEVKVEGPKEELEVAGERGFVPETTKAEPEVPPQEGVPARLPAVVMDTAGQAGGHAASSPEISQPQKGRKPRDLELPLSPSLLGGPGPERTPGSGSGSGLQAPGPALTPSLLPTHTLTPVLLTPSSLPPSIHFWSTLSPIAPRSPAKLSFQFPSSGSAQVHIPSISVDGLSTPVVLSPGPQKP
Procedure, shortened: as §1

GABPA = molecular target: T3, GABPA (Homo sapiens, UniProt Q06546 1-454); settings: protein: recombinant; tags: N-terminal GST; dsDNA, one strand shown
T3 sequence: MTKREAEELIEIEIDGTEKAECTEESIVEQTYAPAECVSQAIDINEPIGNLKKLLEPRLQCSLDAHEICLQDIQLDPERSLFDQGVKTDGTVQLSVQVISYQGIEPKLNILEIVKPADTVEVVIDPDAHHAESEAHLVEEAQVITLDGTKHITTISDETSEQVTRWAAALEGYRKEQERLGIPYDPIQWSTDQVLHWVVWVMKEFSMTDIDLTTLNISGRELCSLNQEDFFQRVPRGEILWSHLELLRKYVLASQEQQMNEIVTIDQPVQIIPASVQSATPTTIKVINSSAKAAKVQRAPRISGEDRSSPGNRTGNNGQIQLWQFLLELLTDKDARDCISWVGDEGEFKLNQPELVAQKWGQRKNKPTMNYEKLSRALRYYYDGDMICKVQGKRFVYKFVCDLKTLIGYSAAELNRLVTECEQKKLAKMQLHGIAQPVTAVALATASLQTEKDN
Procedure, shortened: as §1

ERG = molecular target: T4, ERG (Homo sapiens, UniProt P11308 1-479); settings: protein: recombinant; tags: N-terminal GST; dsDNA, one strand shown
T4 sequence: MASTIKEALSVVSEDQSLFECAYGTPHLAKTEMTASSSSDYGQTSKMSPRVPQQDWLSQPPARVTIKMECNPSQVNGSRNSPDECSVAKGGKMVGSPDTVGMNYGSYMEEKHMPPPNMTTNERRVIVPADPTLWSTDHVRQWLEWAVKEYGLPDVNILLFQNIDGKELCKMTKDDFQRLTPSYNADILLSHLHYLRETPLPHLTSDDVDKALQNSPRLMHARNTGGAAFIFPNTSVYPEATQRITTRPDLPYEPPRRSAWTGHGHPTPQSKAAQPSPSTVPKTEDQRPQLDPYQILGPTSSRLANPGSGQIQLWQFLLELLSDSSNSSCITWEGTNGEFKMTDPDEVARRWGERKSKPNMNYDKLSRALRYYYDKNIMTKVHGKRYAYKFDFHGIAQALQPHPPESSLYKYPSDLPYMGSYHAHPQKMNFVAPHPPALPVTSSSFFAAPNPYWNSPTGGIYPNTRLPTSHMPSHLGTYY
Procedure, shortened: as §1

ELF1 = ELF1 (Homo sapiens, UniProt P32519 1-619); settings: protein: recombinant; tags: N-terminal GST; dsDNA, one strand shown
ELF1, sequence (P32519 whole entry): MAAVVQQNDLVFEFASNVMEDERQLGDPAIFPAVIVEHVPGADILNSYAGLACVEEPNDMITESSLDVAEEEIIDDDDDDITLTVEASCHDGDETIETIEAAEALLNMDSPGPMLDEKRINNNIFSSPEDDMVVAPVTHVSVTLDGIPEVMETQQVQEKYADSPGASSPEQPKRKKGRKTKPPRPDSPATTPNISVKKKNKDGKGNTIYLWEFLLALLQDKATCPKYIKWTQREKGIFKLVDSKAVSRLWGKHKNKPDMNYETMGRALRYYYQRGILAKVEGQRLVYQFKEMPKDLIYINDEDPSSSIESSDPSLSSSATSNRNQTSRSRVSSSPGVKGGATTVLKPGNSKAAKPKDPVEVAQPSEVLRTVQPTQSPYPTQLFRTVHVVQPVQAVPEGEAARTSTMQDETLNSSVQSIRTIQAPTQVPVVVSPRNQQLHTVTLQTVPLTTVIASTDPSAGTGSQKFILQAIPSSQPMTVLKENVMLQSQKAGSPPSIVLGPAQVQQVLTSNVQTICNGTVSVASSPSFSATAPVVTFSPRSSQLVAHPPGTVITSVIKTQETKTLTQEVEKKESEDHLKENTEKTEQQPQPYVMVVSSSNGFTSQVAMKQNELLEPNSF
Procedure, shortened: as §1

EHF = molecular target: T5, EHF (Homo sapiens, UniProt Q9NZC4 1-300); settings: protein: recombinant; tags: N-terminal GST; dsDNA, one strand shown
T5 sequence: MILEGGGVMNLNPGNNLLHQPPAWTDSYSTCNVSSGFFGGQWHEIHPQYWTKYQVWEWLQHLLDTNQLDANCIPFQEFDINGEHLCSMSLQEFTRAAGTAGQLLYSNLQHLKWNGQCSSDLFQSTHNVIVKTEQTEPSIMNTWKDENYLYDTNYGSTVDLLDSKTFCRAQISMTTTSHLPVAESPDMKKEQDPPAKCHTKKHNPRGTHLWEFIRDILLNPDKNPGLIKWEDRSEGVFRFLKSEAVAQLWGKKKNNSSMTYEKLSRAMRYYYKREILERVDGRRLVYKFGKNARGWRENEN
Procedure, shortened: as §1

SPI1 = SPI1 (Homo sapiens, UniProt P17947 1-270); settings: protein: recombinant; tags: N-terminal GST; dsDNA, one strand shown
Procedure, shortened: as §1

SPIB = SPIB (Homo sapiens, UniProt Q01892 1-262); settings: protein: recombinant; tags: N-terminal GST; dsDNA, one strand shown
SPIB, sequence (Q01892 whole entry): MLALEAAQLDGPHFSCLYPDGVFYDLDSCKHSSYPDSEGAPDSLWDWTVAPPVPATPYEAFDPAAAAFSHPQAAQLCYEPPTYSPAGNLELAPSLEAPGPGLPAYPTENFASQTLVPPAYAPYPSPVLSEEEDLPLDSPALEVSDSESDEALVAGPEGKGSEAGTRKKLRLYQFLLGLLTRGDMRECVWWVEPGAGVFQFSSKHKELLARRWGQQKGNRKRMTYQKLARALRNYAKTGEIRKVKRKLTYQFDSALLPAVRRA
Procedure, shortened: as §1

ELK3 = molecular target: T6, ELK3 (Homo sapiens, UniProt P41970 1-407); settings: protein: recombinant; tags: N-terminal GST; dsDNA, one strand shown
T6 sequence: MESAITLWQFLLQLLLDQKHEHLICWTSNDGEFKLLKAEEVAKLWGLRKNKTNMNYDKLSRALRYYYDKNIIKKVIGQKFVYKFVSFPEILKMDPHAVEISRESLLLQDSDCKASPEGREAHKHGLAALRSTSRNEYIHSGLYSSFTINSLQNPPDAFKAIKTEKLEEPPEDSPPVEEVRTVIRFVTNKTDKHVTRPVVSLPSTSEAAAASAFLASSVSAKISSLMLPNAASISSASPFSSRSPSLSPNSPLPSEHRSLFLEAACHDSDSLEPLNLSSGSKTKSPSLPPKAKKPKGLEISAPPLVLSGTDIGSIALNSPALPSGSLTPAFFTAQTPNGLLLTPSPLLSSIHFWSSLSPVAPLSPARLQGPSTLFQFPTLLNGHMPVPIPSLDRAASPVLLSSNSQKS
Procedure, shortened: as §1

FEV = molecular target: T7, FEV (Homo sapiens, UniProt Q99581 1-238); settings: protein: recombinant; tags: N-terminal GST; dsDNA, one strand shown
T7 sequence: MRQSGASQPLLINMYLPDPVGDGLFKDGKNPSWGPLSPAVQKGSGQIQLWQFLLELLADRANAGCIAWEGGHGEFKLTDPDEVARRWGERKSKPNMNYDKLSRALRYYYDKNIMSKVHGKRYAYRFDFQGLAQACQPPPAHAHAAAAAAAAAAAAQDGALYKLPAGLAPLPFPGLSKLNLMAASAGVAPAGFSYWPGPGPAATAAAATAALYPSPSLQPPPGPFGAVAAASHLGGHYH
Procedure, shortened: as §1

ETV5 = ETV5 (Homo sapiens, UniProt P41161 1-510); settings: protein: recombinant; tags: N-terminal GST; dsDNA, one strand shown
ETV5, sequence (P41161 whole entry): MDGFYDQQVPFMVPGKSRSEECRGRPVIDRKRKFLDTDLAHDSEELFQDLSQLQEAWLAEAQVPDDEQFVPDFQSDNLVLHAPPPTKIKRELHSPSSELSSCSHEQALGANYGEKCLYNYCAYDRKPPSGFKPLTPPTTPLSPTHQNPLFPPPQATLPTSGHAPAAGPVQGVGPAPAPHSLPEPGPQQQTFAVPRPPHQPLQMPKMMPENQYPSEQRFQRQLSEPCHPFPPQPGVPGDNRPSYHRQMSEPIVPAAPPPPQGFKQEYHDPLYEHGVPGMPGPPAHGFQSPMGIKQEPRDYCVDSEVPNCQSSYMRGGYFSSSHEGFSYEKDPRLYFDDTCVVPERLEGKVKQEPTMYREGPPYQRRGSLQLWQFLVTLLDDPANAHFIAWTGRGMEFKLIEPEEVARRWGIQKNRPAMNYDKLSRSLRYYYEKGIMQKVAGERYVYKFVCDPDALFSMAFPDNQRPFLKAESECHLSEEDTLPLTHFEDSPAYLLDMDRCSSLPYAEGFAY
Procedure, shortened: as §1

HSF1 = HSF1 (Homo sapiens, UniProt Q00613 1-529); settings: protein: recombinant; tags: N-terminal GST; chain copies: 3; dsDNA, one strand shown
HSF1, sequence (Q00613 whole entry): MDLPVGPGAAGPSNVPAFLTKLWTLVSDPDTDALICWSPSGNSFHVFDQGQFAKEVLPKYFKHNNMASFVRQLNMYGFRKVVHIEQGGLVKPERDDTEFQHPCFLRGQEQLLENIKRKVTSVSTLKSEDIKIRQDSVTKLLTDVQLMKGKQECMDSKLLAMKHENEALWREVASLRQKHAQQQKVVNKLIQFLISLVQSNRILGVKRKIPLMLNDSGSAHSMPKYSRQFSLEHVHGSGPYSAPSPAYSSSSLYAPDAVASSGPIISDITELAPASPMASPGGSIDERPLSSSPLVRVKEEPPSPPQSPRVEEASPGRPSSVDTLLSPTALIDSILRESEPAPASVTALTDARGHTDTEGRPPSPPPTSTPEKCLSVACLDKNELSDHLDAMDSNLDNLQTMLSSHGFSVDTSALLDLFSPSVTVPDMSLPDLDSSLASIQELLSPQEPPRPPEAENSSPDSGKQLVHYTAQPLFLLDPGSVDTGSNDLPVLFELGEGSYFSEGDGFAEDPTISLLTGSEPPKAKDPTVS
Procedure, shortened: as §1

SPIC = molecular target: T8, SPIC (Homo sapiens, UniProt Q8N5J4 1-248); settings: protein: recombinant; tags: N-terminal GST; dsDNA, one strand shown
T8 sequence: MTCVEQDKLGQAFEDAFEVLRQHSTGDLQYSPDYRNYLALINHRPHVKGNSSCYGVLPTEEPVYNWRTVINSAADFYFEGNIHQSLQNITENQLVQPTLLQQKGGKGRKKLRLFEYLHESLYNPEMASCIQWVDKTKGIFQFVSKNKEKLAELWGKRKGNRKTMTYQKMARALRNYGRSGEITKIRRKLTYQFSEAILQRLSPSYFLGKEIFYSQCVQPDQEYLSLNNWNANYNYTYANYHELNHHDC
Procedure, shortened: as §1

ELF4 = ELF4 (Homo sapiens, UniProt Q99607 1-663); settings: protein: recombinant; tags: N-terminal GST; dsDNA, one strand shown
ELF4, sequence (Q99607 whole entry): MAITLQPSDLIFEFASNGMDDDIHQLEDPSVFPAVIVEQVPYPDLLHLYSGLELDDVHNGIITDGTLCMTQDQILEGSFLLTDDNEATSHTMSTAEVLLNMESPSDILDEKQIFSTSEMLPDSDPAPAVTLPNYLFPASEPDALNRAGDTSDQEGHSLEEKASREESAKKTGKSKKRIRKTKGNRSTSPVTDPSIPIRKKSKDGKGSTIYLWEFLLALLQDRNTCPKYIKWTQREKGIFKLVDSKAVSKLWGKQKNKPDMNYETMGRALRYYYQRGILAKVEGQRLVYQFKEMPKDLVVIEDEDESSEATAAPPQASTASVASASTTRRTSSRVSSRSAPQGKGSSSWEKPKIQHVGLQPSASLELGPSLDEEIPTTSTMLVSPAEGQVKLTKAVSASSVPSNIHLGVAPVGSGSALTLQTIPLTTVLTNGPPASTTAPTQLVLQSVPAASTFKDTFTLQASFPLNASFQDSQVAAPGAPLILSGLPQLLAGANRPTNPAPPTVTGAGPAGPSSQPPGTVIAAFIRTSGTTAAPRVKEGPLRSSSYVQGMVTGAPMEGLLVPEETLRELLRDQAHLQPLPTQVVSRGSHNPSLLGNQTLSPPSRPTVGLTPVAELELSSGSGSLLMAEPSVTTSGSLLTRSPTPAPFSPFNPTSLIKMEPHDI
Procedure, shortened: as §1

ELK4 = molecular target: T9, ELK4 (Homo sapiens, UniProt P28324-2 1-405); settings: protein: recombinant; tags: N-terminal GST; dsDNA, one strand shown
T9 sequence: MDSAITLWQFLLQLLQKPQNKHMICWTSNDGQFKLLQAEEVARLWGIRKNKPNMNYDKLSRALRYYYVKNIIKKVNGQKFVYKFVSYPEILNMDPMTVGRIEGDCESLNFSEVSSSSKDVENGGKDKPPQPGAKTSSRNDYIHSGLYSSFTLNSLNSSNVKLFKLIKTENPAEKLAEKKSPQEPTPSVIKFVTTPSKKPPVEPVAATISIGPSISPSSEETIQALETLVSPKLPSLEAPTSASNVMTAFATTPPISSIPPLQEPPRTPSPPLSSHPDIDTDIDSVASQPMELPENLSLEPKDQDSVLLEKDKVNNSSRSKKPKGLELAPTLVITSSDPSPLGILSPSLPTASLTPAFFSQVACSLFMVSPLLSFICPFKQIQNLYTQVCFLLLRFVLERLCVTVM
Procedure, shortened: as §1

ETV2 = molecular target: T10, ETV2 (Homo sapiens, UniProt O00321 1-342); settings: protein: recombinant; tags: N-terminal GST; dsDNA, one strand shown
T10 sequence: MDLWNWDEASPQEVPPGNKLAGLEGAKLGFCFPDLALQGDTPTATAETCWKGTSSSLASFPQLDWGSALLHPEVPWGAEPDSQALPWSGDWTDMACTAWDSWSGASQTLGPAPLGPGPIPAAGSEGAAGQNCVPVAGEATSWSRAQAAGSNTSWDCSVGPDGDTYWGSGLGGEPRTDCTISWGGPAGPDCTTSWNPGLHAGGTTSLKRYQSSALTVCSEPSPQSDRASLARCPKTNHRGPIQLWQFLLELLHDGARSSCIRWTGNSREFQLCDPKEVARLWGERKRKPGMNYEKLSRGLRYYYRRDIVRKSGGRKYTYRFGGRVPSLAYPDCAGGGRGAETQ
Procedure, shortened: as §1

ELF3 = molecular target: T11, ELF3 (Homo sapiens, UniProt P78545 1-371); settings: protein: recombinant; tags: N-terminal GST; dsDNA, one strand shown
T11 sequence: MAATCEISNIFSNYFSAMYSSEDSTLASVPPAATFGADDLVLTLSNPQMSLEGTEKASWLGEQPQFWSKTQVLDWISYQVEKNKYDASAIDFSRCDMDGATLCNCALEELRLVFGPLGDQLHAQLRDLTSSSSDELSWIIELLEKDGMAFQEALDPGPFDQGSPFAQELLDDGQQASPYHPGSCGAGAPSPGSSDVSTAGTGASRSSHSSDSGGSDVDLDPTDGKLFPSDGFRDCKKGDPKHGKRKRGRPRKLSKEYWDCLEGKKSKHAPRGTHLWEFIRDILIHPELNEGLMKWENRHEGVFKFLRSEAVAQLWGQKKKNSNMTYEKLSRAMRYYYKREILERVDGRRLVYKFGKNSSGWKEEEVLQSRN
Procedure, shortened: as §1

ETV1 = ETV1 (Homo sapiens, UniProt P50549 1-477); settings: protein: recombinant; tags: N-terminal GST; dsDNA, one strand shown
ETV1, sequence (P50549 whole entry): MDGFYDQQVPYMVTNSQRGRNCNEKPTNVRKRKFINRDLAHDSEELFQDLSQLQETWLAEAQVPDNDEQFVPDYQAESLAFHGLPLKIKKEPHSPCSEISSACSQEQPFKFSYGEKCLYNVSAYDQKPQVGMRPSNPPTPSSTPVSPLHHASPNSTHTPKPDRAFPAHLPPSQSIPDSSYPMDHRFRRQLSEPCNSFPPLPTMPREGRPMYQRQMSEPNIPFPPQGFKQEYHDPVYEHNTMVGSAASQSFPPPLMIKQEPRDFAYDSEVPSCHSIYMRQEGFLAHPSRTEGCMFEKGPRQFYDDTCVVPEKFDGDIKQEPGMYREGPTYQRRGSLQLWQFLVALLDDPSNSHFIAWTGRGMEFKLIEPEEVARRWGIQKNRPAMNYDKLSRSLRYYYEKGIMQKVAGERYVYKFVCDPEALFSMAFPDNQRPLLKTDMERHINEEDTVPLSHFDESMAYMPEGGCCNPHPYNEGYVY
Procedure, shortened: as §1

AACAGC was tested, and the binding signal (FLI1) was 1.1 fold enrichment (6-mer frequency, TF over GST control), the binding signal (ELK1) was 1.1 fold enrichment (6-mer frequency, TF over GST control) and the binding signal (GABPA) was 1.17 fold enrichment (6-mer frequency, TF over GST control). The binding signal (ERG) was 1.13 fold enrichment (6-mer frequency, TF over GST control), the binding signal (ELF1) was 1.12 fold enrichment (6-mer frequency, TF over GST control) and the binding signal (EHF) was 1.16 fold enrichment (6-mer frequency, TF over GST control). For the same sequence, the binding signal (SPI1) was 1.11 fold enrichment (6-mer frequency, TF over GST control), the binding signal (SPIB) was 1.13 fold enrichment (6-mer frequency, TF over GST control) and the binding signal (ELK3) was 1.17 fold enrichment (6-mer frequency, TF over GST control). For the same sequence, the binding signal (FEV) was 1.14 fold enrichment (6-mer frequency, TF over GST control), the binding signal (ETV5) was 1.09 fold enrichment (6-mer frequency, TF over GST control) and the binding signal (HSF1) was 1 fold enrichment (6-mer frequency, TF over GST control). For the same sequence, the binding signal (SPIC) was 1.05 fold enrichment (6-mer frequency, TF over GST control), the binding signal (ELF4) was 1.15 fold enrichment (6-mer frequency, TF over GST control) and the binding signal (ELK4) was 1.2 fold enrichment (6-mer frequency, TF over GST control). For the same sequence, the binding signal (ETV2) was 1.12 fold enrichment (6-mer frequency, TF over GST control), the binding signal (ELF3) was 1.1 fold enrichment (6-mer frequency, TF over GST control) and the binding signal (ETV1) was 1.11 fold enrichment (6-mer frequency, TF over GST control).

— article PMC7862700, “An all-to-all approach to the identification of sequence-specific readers for epigenetic DNA modifications on cytosine”
